For 13 sequences, binding signal results are on record in article PMC5700166.

Assay in all cases: protein-binding microarray (PBM); PBM: ~300 nM protein, 6 mM HEPES pH 7.8, 80 mM KCl, 0.5 mM EDTA, 0.5 mM EGTA, 6% glycerol, 35 ng/ul poly-dIdC, 1% milk, 1 h, room temperature; Ap Aiptasia and Nv Nematostella (sea anemones) / Co Capsaspora / Aq Amphimedon (sponge) / Dm Drosophila / Hu human; RHD is the Rel homology domain; high values mean tight binding
Holding throughout (details): dsDNA, one strand shown

One assay has as its target T1, GST-Ap-NF-kB RHD (Exaiptasia pallida (Aiptasia), UniProt A0A913YAJ5 2-422).
T1 sequence: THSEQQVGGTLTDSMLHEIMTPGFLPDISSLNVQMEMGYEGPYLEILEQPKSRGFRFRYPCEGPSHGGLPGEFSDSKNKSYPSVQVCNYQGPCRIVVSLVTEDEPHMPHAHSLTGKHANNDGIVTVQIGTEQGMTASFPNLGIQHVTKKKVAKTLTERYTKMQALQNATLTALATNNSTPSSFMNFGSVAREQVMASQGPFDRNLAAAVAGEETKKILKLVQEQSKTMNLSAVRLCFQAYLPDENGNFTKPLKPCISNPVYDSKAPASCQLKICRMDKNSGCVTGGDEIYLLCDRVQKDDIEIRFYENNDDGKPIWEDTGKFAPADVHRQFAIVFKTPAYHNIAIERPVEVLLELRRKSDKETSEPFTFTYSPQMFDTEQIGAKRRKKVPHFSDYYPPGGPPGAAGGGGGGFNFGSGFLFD

Assay [1] has as its target T2, GST-Nv-NF-kB (Cys allele) (Nematostella vectensis, UniProt E5G601 2-411).
T2 sequence: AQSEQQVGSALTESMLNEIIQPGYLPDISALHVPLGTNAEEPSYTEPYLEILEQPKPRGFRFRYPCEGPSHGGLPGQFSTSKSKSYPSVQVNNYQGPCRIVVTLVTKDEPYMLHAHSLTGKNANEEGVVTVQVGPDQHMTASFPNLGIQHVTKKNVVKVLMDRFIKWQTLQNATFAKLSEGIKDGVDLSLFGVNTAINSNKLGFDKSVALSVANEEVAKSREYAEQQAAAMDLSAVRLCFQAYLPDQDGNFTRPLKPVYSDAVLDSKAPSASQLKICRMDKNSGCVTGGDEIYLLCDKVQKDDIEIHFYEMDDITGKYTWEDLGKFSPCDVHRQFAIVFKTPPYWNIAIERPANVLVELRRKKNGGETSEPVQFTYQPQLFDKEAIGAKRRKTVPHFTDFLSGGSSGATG

Assay [2] concerns the target T3, GST-Nv-NF-kB (Ser allele) (Nematostella vectensis, UniProt A7UNT2 2-411).
T3 sequence: T2 sequence with Q21R, C66S, S207N, E215Q, V217A, E225K, A268E, D399E

A further assay addresses T4, GST-Co-NF-kB (Capsaspora owczarzaki, UniProt F1ARL5 200-546).
T4 sequence: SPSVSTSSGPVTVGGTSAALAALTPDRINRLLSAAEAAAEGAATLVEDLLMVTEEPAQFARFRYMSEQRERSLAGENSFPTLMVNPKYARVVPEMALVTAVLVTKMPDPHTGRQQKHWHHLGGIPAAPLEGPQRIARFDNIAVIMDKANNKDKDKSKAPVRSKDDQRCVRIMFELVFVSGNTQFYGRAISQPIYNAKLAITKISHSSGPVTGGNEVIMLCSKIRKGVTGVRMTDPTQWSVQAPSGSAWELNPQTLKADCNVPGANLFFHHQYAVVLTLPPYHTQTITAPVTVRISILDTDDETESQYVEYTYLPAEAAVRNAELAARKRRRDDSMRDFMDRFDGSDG

The next assay has as its target T5, GST-Dm-Relish (Drosophila melanogaster, UniProt Q94527 99-473).
T5 sequence: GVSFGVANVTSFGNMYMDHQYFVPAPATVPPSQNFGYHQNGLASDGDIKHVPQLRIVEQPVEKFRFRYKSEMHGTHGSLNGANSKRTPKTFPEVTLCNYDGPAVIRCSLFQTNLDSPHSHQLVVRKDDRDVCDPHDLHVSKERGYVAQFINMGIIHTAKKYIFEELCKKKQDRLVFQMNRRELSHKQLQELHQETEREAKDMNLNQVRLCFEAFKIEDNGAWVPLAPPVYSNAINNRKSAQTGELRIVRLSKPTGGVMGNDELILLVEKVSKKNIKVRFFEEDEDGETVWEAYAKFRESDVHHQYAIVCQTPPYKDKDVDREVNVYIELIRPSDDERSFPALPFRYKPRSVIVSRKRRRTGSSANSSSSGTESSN

Another assay deals with T6, GST-Aq-NF-kB (Amphimedon queenslandica, UniProt A9Y5G7 2-389).
T6 sequence: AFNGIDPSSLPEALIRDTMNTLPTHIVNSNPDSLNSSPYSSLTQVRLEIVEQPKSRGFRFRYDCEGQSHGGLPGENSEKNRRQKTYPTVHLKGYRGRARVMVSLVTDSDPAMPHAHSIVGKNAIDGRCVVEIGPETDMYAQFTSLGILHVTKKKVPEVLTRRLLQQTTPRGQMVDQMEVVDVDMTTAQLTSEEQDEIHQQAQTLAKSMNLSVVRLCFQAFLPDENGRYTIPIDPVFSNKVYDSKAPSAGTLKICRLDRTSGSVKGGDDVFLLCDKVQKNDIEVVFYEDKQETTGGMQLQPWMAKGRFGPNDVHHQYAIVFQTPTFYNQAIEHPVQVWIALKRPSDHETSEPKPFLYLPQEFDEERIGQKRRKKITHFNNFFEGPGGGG

The target of the next assay is GST-Hu-p50 (Homo sapiens, UniProt P19838 7-356).
Sequence of GST-Hu-p50 (P19838 7-356): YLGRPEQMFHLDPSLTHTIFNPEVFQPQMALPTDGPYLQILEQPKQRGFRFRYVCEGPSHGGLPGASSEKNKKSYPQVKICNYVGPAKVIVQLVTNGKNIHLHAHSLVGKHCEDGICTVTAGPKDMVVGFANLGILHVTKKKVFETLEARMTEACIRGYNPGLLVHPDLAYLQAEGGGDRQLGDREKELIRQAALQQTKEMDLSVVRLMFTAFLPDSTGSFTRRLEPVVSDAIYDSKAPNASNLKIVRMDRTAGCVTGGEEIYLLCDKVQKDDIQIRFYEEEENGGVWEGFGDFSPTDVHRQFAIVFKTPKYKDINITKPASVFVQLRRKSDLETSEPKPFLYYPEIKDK

Changes are numbered by the printed parent chain.

Consider “CCGATTAACATCACAGAATTCCCTGATGTTAATCGGGTCTTGATTCGCTTGACGCTGCTG”, for which the binding signal was 5.09 z-score with GST-Ap-NF-kB RHD; 6.44 z-score in assay [1]; 6.81 z-score in assay [2]; 3.6 z-score in the assay with GST-Co-NF-kB; 4.28 z-score with GST-Dm-Relish; 5.42 z-score with GST-Aq-NF-kB. Further, in the assay with GST-Hu-p50, the binding signal is 4.93 z-score.
For “CCGATTAACATCAAAAGGGGATATGATGTTAATCGGGTCTTGATTCGCTTGACGCTGCTG”, the binding signal with GST-Ap-NF-kB RHD was 4.87 z-score; in assay [1], 5.63 z-score; in assay [2], 7.56 z-score; with GST-Co-NF-kB it was 2.09 z-score; in the assay with GST-Dm-Relish it was 2.06 z-score; with GST-Aq-NF-kB, 3.8 z-score. In addition, the binding signal with GST-Hu-p50 came out at 4.41 z-score.
Turning to “CCGATTAACATCAGGAATCCCCCTGATGTTAATCGGGTCTTGATTCGCTTGACGCTGCTG”, the binding signal with GST-Ap-NF-kB RHD is 10.9 z-score; in assay [1] it was 10.2 z-score; in assay [2], 9.39 z-score; with GST-Co-NF-kB it was 5.73 z-score; with GST-Dm-Relish, 10.2 z-score; in the assay with GST-Aq-NF-kB it was 9.58 z-score. Moreover, in the assay with GST-Hu-p50, the binding signal came out at 7.57 z-score.
“CCGATTAACATCAGAATTCCCCCTGATGTTAATCGGGTCTTGATTCGCTTGACGCTGCTG”: the binding signal with GST-Ap-NF-kB RHD is 10.1 z-score; in assay [1] it was 11.8 z-score; in assay [2], 11.7 z-score; in the assay with GST-Co-NF-kB, 10.8 z-score; with GST-Dm-Relish, 8.22 z-score; with GST-Aq-NF-kB, 8.47 z-score. Moreover, in the assay with GST-Hu-p50, the binding signal turned out to be 8.34 z-score.
For “CCGATTAACATCACAGTTCCCCCTGATGTTAATCGGGTCTTGATTCGCTTGACGCTGCTG”, the binding signal worked out at 6.94 z-score with GST-Ap-NF-kB RHD; 6.16 z-score in assay [1]; 7.51 z-score in assay [2]; 8.18 z-score with GST-Co-NF-kB; 3.79 z-score in the assay with GST-Dm-Relish; 4.7 z-score with GST-Aq-NF-kB. Further, in the assay with GST-Hu-p50, the binding signal amounted to 5.66 z-score.
Consider “CCGATTAACATCAGGGGATTTTATGATGTTAATCGGGTCTTGATTCGCTTGACGCTGCTG”, for which the binding signal stood at 10.4 z-score with GST-Ap-NF-kB RHD; 11.7 z-score in assay [1]; 12.7 z-score in assay [2]; 4.81 z-score with GST-Co-NF-kB; 9.55 z-score with GST-Dm-Relish; 8.66 z-score with GST-Aq-NF-kB. In the assay with GST-Hu-p50, the binding signal was 8.09 z-score.
Turning to “CCGATTAACATCAGGGGGAACCATGATGTTAATCGGGTCTTGATTCGCTTGACGCTGCTG”, the binding signal in the assay with GST-Ap-NF-kB RHD was 7.4 z-score; in assay [1], 6.04 z-score; in assay [2], 7.3 z-score; in the assay with GST-Co-NF-kB it was 8.58 z-score; in the assay with GST-Dm-Relish it was 5.08 z-score; with GST-Aq-NF-kB, 4.5 z-score. In addition, the binding signal with GST-Hu-p50 came to 5.84 z-score.
“CCGATTAACATCACTAGTTTCCCTGATGTTAATCGGGTCTTGATTCGCTTGACGCTGCTG”: the binding signal with GST-Ap-NF-kB RHD amounted to 3.06 z-score; in assay [1], 3.43 z-score; in assay [2], 4.61 z-score; in the assay with GST-Co-NF-kB, 4.16 z-score; in the assay with GST-Dm-Relish, 1.28 z-score; with GST-Aq-NF-kB, 3.03 z-score. In the assay with GST-Hu-p50, this sequence gave a binding signal of 2.26 z-score.
As to “CCGATTAACATCAGTAAATCCCATGATGTTAATCGGGTCTTGATTCGCTTGACGCTGCTG”, the binding signal with GST-Ap-NF-kB RHD is 1.49 z-score; in assay [1], 1.09 z-score; in assay [2], 1.18 z-score; in the assay with GST-Co-NF-kB, 1.48 z-score; with GST-Dm-Relish it was 7.4 z-score; with GST-Aq-NF-kB, 2.3 z-score. In addition, the binding signal in the assay with GST-Hu-p50 was 1.94 z-score.
As for “CCGATTAACATCAGGGGGAAATATGATGTTAATCGGGTCTTGATTCGCTTGACGCTGCTG”, the binding signal with GST-Ap-NF-kB RHD worked out at 7.3 z-score; in assay [1], 8.58 z-score; in assay [2] it was 10.6 z-score; in the assay with GST-Co-NF-kB it was 11.1 z-score; in the assay with GST-Dm-Relish, 4.77 z-score; with GST-Aq-NF-kB it was 6.38 z-score. In the assay with GST-Hu-p50, this sequence showed a binding signal of 7.38 z-score.
With “CCGATTAACATCAGGGGGGCGCATGATGTTAATCGGGTCTTGATTCGCTTGACGCTGCTG”, the binding signal was 3.86 z-score with GST-Ap-NF-kB RHD; 3.14 z-score in assay [1]; 3.06 z-score in assay [2]; 3.25 z-score with GST-Co-NF-kB; 4.09 z-score with GST-Dm-Relish; 4.07 z-score with GST-Aq-NF-kB. In the assay with GST-Hu-p50, this sequence yielded a binding signal of 4.13 z-score.
“CCGATTAACATCAGGGGGATATATGATGTTAATCGGGTCTTGATTCGCTTGACGCTGCTG”: the binding signal stood at 6.45 z-score in the assay with GST-Ap-NF-kB RHD; 5.67 z-score in assay [1]; 6.14 z-score in assay [2]; 6.72 z-score in the assay with GST-Co-NF-kB; 4.91 z-score with GST-Dm-Relish; 5.58 z-score with GST-Aq-NF-kB. Moreover, in the assay with GST-Hu-p50, the binding signal worked out at 5.49 z-score.
Consider “CCGATTAACATCAGGGGGATTCATGATGTTAATCGGGTCTTGATTCGCTTGACGCTGCTG”, for which the binding signal with GST-Ap-NF-kB RHD is 8.54 z-score; in assay [1], 7.43 z-score; in assay [2], 8.48 z-score; with GST-Co-NF-kB, 5.63 z-score; in the assay with GST-Dm-Relish it was 7.41 z-score; with GST-Aq-NF-kB, 6.1 z-score. In the assay with GST-Hu-p50, this sequence registered a binding signal of 7.07 z-score.
